According to PubChem BioAssay (Tox21):
Several values for one entry are separate records, joined by “and”; a condition that tells them apart may be missing. Equal values may be shown once. Results filed as inconclusive are left out. A call without a number means that no potency is given here. The source holds several records for some structures; these can differ, active in one and inactive in another. Activity calls are given as the source filed them. Unless noted, calls come from the whole dose curve.

Tests used:
[1] = Nuclear factor erythroid 2-related factor 2/antioxidant responsive element (Nrf2/ARE) small molecule agonists: qHTS cell viability counter screen in human keratinocytes (AID 1919968; active = well fitted curve in the direction sought with a large enough effect in the repeat runs; an effect the other way counts as inactive or inconclusive; note: nearly all actives have a fitted effect of over 55% in size; note: potency is the fitted concentration of half-maximal effect)
Procedure, shortened: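 Stably transfected HaCaT (KeratinoSens), 1,500/well. Test agents in DMSO were applied for 23 h, 37 C/5% CO2. CellTiter-Fluor was incubated 1 h before the fluorescence read.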

[2] = Nuclear factor erythroid 2-related factor 2/antioxidant responsive element (Nrf2/ARE) small molecule agonists: luciferase reporter gene qHTS assay in human keratinocytes (AID 1919969); note: nearly all actives have a fitted effect of over 35% in size; note: potency is the fitted concentration of half-maximal effect
[3] = target: Gonadotropin-releasing hormone receptor (Homo sapiens) (UniProt P30968); assay: Human gonadotropin-releasing hormone receptor (GnRHR) small molecule agonists, calcium flux assay in GnRHR-HEK293 cells (AID 1920063); note: nearly all actives have a fitted effect of over 35% in size; note: potency is the fitted concentration of half-maximal effect
Gonadotropin-releasing hormone receptor (Homo sapiens), sequence (P30968 whole entry, looked up): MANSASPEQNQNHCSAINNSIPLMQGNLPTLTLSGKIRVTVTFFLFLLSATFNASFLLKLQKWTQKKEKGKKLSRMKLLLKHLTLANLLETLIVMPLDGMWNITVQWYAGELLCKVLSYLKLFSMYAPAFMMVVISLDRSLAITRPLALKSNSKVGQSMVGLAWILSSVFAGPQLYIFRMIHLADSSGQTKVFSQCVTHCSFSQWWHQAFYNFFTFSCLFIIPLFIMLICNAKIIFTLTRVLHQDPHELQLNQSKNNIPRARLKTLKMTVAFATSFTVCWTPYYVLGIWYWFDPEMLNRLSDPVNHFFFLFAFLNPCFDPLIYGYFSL
Procedure, shortened: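 Stable human GnRHR HEK293 line. 18 h plating, then calcium dye for 1 h at 37 C. Agonist-mode compound addition from DMSO stocks; fluorescence monitored 3 min.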

[4] = target: KiSS-1 receptor (Homo sapiens) (UniProt Q969F8); assay: Human kisspeptin (KISS1R) small molecule agonists, calcium flux assay in KISS1R-HEK293 cells (AID 1920064; active = well fitted curve in the direction sought with a large enough effect in the repeat runs; an effect the other way counts as inactive or inconclusive; note: potency is the fitted concentration of half-maximal effect)
KiSS-1 receptor (Homo sapiens), sequence (Q969F8 whole entry, looked up): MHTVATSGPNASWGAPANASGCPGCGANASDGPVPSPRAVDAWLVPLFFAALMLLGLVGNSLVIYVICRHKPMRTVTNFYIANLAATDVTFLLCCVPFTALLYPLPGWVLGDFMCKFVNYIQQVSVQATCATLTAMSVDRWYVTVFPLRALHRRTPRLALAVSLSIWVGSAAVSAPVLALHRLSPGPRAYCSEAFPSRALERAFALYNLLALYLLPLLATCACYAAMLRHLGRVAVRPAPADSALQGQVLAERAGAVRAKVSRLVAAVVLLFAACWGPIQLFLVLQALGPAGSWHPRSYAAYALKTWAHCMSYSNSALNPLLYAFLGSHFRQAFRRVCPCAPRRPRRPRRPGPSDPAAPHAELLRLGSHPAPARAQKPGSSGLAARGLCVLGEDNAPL
Procedure, shortened: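 After overnight (18 h) culture at 37 C/5% CO2, human KISS1R-HEK293 cells received calcium dye for 1 h, then test compound; emission at 540 nm (excitation 480 nm) was tracked for 3 min.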

[5] = G protein-coupled receptor (GPCR) small molecule agonists, calcium flux assay: HEK293 wild type cell line counter screen (AID 1920065); note: potency is the fitted concentration of half-maximal effect
Procedure, shortened: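 Following 18 h incubation at 37 C/5% CO2, plates got calcium dye for 1 h; compounds, ATP or DMSO were then pinned in and fluorescence followed kinetically (480/540 nm).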

[6] = p53 small molecule agonists, cell-based qHTS assay with human liver microsomes (AID 1963577)
Procedure, shortened: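 p53RE-bla reporter cells were pre-incubated 5 h at 37 C, then treated with compounds plus human liver microsomes (0.5 mg/mL final) and NADPH (0.5 mg/mL final) for 16 h at 37 C. Beta-lactamase activity was read by LiveBLAzer fluorescence after 2 h at room temperature.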

[7] = p53 small molecule agonists, cell-based qHTS assay with rat liver microsomes (AID 1963578)
Procedure, shortened: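 p53RE-bla cells were exposed to compounds together with rat liver microsomes (0.5 mg/mL final) and NADPH (0.5 mg/mL final) for 16 h at 37 C, then read by LiveBLAzer beta-lactamase fluorescence after 2 h at room temperature.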

[8] = p53 small molecule agonists, cell-based qHTS assay with human liver microsomes: qHTS cell viability counter screen (AID 1963579); note: nearly all actives have a fitted effect of over 45% in size; note: potency is the fitted concentration of half-maximal effect
Procedure, shortened: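 p53RE-bla cells (4,000/well) were pre-incubated 5 h at 37 C, then given compounds in DMSO plus human liver microsomes (0.5 mg/mL final) and NADPH (0.5 mg/mL final) for 16 h at 37 C. Viability was read by CellTiter-Glo luminescence.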

[9] = p53 small molecule agonists, cell-based qHTS assay with rat liver microsomes: qHTS cell viability counter screen (AID 1963580); note: nearly all actives have a fitted effect of over 45% in size; note: potency is the fitted concentration of half-maximal effect
Procedure, shortened: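 Luminescent ATP readout (CellTiter-Glo, 30 min at room temperature) reports viability of p53RE-bla HCT-116 cells after 16 h at 37 C with test compounds under metabolic activation by rat liver microsomes and NADPH at 0.5 mg/mL final each.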

[10] = p53 small molecule agonists, cell-based qHTS assay: qHTS cell viability counter screen (AID 1963581); note: nearly all actives have a fitted effect of over 45% in size; note: potency is the fitted concentration of half-maximal effect
Procedure, shortened: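 qHTS counter screen: 16 h compound exposure at 37 C of p53RE-bla HCT-116 cells (4,000 per well, seeded 5 h prior), cell viability by ATP luminescence.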

[11] = target: 5-hydroxytryptamine receptor 2A (Homo sapiens) (UniProt P28223); assay: 5-hydroxytryptamine receptor 2A (HTR2A) small molecule antagonists, cell-based qHTS assay (AID 1963586); note: nearly all actives have a fitted effect of over 45% in size; note: potency is the fitted concentration of half-maximal effect
5-hydroxytryptamine receptor 2A (Homo sapiens), sequence (P28223 whole entry, looked up): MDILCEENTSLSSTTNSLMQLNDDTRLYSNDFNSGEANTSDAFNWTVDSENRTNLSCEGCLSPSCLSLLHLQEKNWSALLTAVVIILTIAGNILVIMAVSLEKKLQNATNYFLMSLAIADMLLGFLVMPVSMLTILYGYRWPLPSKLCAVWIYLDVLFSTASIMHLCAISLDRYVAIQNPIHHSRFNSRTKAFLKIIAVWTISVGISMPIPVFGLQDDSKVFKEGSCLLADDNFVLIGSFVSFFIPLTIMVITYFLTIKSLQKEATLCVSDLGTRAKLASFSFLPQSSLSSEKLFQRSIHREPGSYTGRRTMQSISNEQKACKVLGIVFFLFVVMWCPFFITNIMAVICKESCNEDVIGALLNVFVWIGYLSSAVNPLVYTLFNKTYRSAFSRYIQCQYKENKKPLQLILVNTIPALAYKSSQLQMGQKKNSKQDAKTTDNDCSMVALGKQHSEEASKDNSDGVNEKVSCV
Procedure, shortened: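 CHO cells stably expressing human HTR2A were plated for 18 h at 37 C, then loaded with calcium dye for 1 h. Compounds were preincubated 5 min at room temperature before DOI (4 nM solution) was added. Kinetic fluorescence was read for 3 min.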

[12] = target: 5-hydroxytryptamine receptor 2A (Homo sapiens) (UniProt P28223); assay: 5-hydroxytryptamine receptor 2A (HTR2A) small molecule agonists, cell-based qHTS assay (AID 1963587); note: nearly all actives have a fitted effect of over 30% in size; note: potency is the fitted concentration of half-maximal effect
Procedure, shortened: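 HTR2A-CHO cells, plated 18 h at 37 C/5% CO2, dye-loaded 1 h at 37 C; compounds in DMSO added by pin tool (agonist mode). Intracellular calcium flux read as kinetic fluorescence on FDSS over 2 min at 1 s intervals.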

[13] = target: Muscarinic acetylcholine receptor M1 (Homo sapiens) (UniProt P11229); assay: Cholinergic receptor muscarinic 1 (CHRM1) small molecule antagonists, cell-based qHTS assay (AID 1963588); note: nearly all actives have a fitted effect of over 40% in size; note: potency is the fitted concentration of half-maximal effect
Muscarinic acetylcholine receptor M1 (Homo sapiens), sequence (P11229 whole entry, looked up): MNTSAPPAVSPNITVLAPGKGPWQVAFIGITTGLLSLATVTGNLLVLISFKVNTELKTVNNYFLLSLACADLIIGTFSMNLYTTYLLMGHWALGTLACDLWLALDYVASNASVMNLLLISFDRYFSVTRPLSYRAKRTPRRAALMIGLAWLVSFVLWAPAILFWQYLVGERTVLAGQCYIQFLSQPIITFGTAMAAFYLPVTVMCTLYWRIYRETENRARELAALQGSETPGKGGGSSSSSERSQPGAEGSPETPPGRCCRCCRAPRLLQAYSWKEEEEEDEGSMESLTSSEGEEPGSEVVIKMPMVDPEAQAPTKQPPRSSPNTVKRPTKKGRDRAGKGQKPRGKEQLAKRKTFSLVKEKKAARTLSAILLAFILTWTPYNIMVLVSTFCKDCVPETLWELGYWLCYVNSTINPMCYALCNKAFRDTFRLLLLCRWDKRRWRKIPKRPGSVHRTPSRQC
Procedure, shortened: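 Compounds were tested at 15 concentrations in three independent runs. Dye-loaded CHRM1-CHO cells were exposed 5 min at room temperature before stimulation by acetylcholine added at 50nM. Intracellular calcium was read kinetically on FDSS for 3 min.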

[14] = target: Muscarinic acetylcholine receptor M1 (Homo sapiens) (UniProt P11229); assay: Cholinergic receptor muscarinic 1 (CHRM1) small molecule agonists, cell-based qHTS assay (AID 1963589); note: nearly all actives have a fitted effect of over 35% in size; note: potency is the fitted concentration of half-maximal effect
Procedure, shortened: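 Kinetic fluorescence (1 s intervals) of calcium-sensitive dye in human M1 CHO cells after compound addition; cells pre-incubated 18 h at 37 C/5% CO2 and dye-loaded 1 h.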

[15] = target: D(2) dopamine receptor (Homo sapiens) (UniProt P14416); assay: Dopamine D2 receptor (DRD2) small molecule agonists, cell-based qHTS assay (AID 1963594); note: nearly all actives have a fitted effect of over 35% in size
D(2) dopamine receptor (Homo sapiens), sequence (P14416 whole entry, looked up): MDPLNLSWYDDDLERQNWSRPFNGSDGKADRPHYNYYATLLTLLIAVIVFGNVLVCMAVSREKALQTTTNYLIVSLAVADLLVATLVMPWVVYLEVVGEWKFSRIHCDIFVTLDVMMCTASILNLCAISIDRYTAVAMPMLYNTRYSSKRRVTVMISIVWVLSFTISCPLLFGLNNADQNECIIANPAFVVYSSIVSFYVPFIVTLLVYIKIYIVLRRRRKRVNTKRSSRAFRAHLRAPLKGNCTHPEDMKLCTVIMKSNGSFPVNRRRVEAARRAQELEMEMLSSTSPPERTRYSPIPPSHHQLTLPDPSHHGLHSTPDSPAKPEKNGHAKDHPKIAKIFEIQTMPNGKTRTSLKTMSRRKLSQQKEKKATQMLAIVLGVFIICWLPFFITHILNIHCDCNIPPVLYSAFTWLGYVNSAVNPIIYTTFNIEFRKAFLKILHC
Procedure, shortened: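 HEK293 cells stably expressing DRD2 were cultured 24 h at 37 C, then given Ro20-1724 (0.1 mM final) and compounds for 10 min at room temperature. NKH477 (200nM) was then added for 30 min. cAMP was read by HTRF.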

[16] = target: D(2) dopamine receptor (Homo sapiens) (UniProt P14416); assay: Dopamine D2 receptor (DRD2) small molecule antagonists, cell-based qHTS assay (AID 1963595; active = well fitted inhibition curve with a large enough effect in the signal ratio in the repeat runs, with a control signal flat; the % refers to the signal ratio; note: potency is the fitted concentration of half-maximal effect)
Procedure, shortened: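 Antagonist mode in DRD2-HEK293 cells: after compound addition with 0.1 mM Ro20-1724, cells received quinpirole (12 nM) and NKH477 (200 nM) for 30 min at room temperature; HTRF cAMP read after 1 h detection.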

[17] = cAMP Responsive Elements (CRE) small molecule antagonists, cell-based qHTS assay (AID 1963591; active = well fitted inhibition curve with a large enough effect in the signal ratio in the repeat runs, not every such curve was filed as active; the % refers to the signal ratio)
Procedure, shortened: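 Reporter line CRE-bla HEK 293T in dialyzed-FBS DMEM; cells preincubated 18 h, treated 3 h with compound plus NKH477 (0.25 uM final); LiveBLAzer FRET, 2 h RT.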

[18] = target: Beta-2 adrenergic receptor (Homo sapiens) (UniProt P07550); assay: Adrenergic beta2 receptor (ADRB2) small molecule antagonists, cell-based qHTS assay (AID 1963592); note: nearly all actives have a fitted effect of over 50% in size; note: potency is the fitted concentration of half-maximal effect
Beta-2 adrenergic receptor (Homo sapiens), sequence (P07550 whole entry, looked up): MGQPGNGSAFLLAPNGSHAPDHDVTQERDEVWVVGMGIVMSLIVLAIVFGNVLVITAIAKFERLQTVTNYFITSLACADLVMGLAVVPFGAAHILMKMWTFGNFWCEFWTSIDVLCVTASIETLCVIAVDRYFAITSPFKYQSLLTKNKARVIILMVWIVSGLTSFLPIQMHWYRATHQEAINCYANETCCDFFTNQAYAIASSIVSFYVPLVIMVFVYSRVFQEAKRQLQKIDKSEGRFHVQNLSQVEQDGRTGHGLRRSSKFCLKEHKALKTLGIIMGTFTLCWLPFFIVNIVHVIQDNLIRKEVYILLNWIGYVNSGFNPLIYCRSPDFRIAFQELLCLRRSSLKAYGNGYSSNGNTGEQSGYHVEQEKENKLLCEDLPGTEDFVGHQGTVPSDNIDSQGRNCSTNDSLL
Procedure, shortened: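 Assay format: CHO-ADRB2 cells, 18-20hr seeding at 37C/5% CO2, then compound plus 1nM isoproterenol agonist mix for 0.5hr RT. Homogeneous time-resolved fluorescence cAMP detection after 1hr, expressed as 665/615 nm ratio.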

[19] = p53 small molecule agonists, cell-based qHTS assay (AID 1963582; active = well fitted activation curve with a large enough effect in the signal ratio in the repeat runs, not every such curve was filed as active; the % refers to the signal ratio)
Procedure, shortened: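 Measured: fluorescence from cleaved LiveBLAzer substrate. System: p53RE-bla cells, 16 h compound treatment at 37 C, 2 h substrate step at room temperature.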

[20] = cAMP Responsive Elements (CRE) small molecule agonists, cell-based qHTS assay (AID 1963590)
Procedure, shortened: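 Test agents in DMSO were incubated 3 h at 37 C/5% CO2 with CRE-bla HEK 293T cells seeded 18 h earlier; LiveBLAzer B/G FRET substrate was added and read after 2 h at room temperature.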

| SMILES | Potency [1] | Potency [2] | Potency [3] | Potency [4] | Potency [5] | Potency [6] | Potency [7] | Potency [8] | Potency [9] | Potency [10] | Potency [11] | Potency [12] | Potency [13] | Potency [14] | Potency [15] | Potency [16] | Potency [17] | Potency [18] | Potency [19] | Potency [20] |
| --- | --- | --- | --- | --- | --- | --- | --- | --- | --- | --- | --- | --- | --- | --- | --- | --- | --- | --- | --- | --- |
| O=[N+]([O-])c1ccc(Cl)c([N+](=O)[O-])c1 | 24.7 µM (active) and 43.3 µM (active) | 15.6 µM (active) | inactive | inactive | inactive | inactive | inactive | 36.9 µM (active) and 40.8 µM (active) | 40.8 µM (active) | 26.1 µM (active) | inactive | inactive | inactive | inactive | inactive | inactive |  |  |  |  |
| CCN(N=O)C(N)=O | inactive | inactive | inactive | inactive | inactive | inactive | inactive | inactive | inactive | inactive | inactive | inactive | inactive |  | inactive | inactive | inactive | inactive |  |  |
| Nc1ccccc1C(=O)OCC(O)CO (stereo not drawn) | inactive | inactive | inactive | inactive | inactive | inactive | inactive | inactive | inactive |  | inactive | inactive | inactive | inactive | inactive | inactive | inactive | inactive | inactive | inactive |
| COCC(=O)N(c1c(C)cccc1C)C(C)C(=O)OC (stereo not drawn) | inactive | inactive | inactive | inactive | inactive | inactive | inactive | inactive | inactive | inactive | inactive | inactive | inactive | inactive | inactive |  | inactive |  |  | inactive |
| CCC(C)c1cc([N+](=O)[O-])cc([N+](=O)[O-])c1O (stereo not drawn) | inactive and 17.2 µM (active) | inactive | inactive | inactive | inactive | inactive | inactive | inactive | inactive |  | inactive | inactive | inactive | inactive |  |  | inactive | inactive | inactive | inactive |
| N#Cc1cc(Br)c(O)c(Br)c1 | inactive | inactive | inactive | inactive | inactive | inactive | inactive | inactive | inactive | inactive |  | inactive | inactive | inactive | inactive | inactive | inactive | inactive |  |  |
| CCC[CH2][Sn]([Cl])([CH2]CCC)[CH2]CCC | 244 nM (active) and 486 nM (active) | 244 nM (active) and 486 nM (active) | 7.78 µM (active) and 38.9 µM (active) | 43.6 µM (active) | 34.7 µM (active) | inactive | inactive | 6.48 µM (active) and 5.76 µM (active) | 4.09 µM (active) and 4.08 µM (active) | 1.29 µM (active) and inactive | 18.8 µM (active) | 11 µM (active) and 34.7 µM (active) | 16.8 µM (active) | 21.9 µM (active) and 38.9 µM (active) |  | 15.4 µM (active) and 19.3 µM (active) |  | 1.09 µM (active) and 1.37 µM (active) |  |  |
| O=[N+]([O-])c1ccc(Oc2ccc(Cl)cc2Cl)cc1 | inactive | inactive | inactive | inactive | inactive | inactive | inactive | inactive | inactive | inactive | inactive | inactive | inactive | inactive | inactive | inactive | inactive | inactive |  | inactive |
